These results are taken from PubChem BioAssay AID751 (NMMLSC, 2007).

The whole screen tested about 24,000 compounds, of which about 40 (0.2%) were called active. The full list was thinned out, with actives kept by preference. Values without a mark were called inactive.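 How the source made its calls: active means inhibition of disassembly above about 33% (limit read from the data); inconclusive means likely self-fluorescent, control bead median signal at least 40; inactive means the rest.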

The test system of the experiment is 26S proteasome (yeast, GFP-tagged, ATP-dependent disassembly). Put plainly: blockers of yeast 26S proteasome breakdown – biochemical, bead-based flow cytometry, GFP-tagged proteasome, primary screen (AID 751).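 Further: plate controls were ATP control with full disassembly for no effect and ATP-gamma-S intact proteasomes for full effect; higher percent means more bead fluorescence retained so stronger block of disassembly.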 To be noted: anti-FLAG beads, active compounds read high, concentration not given here.
With `CCOc1cc2[nH]c(=S)n(CCCN3CCCC3=O)c(=O)c2cc1OCC`, the inhibition of disassembly is -0.66%.
`CCN(CCCNC(=O)C1CCN(S(=O)(=O)c2cnc[nH]2)CC1)c1ccccc1`: the inhibition of disassembly is 0.49%.
The value for `CC(=O)NCC(=O)N(C)C(C(=O)Nc1ccc2c(c1)OCCO2)c1ccccc1` (stereo unspecified) was 2.08%.
As for `COc1cccc(-n2c(Cc3cc(=O)[nH]c(=O)[nH]3)nnc2SCC(=O)Nc2ccccc2)c1`, the inhibition of disassembly is -1.55%.
The result for `O=C1CC(c2cccc(Br)c2)C2=C(CCCC2=O)N1` (stereo unspecified) reads 2.93%.
The value for `CCOCCc1c(O)nc(SCC(=O)NCc2ccco2)[nH]c1=O` was -2.18%; that for `CCOC(=O)CN1C(=O)C(O)(CC(=O)c2ccccn2)c2ccccc21` (stereo unspecified) was 0.68%; that for `COCCNC(=S)c1ccc(OC)cc1` was -2.83%.
The value for `CCCn1cc(SCC(N)=O)c2ccccc21` was -0.93%; that for `CCOC(=O)C1C(=O)C=C(c2ccc(OC)cc2)CC1c1ccco1` (stereo unspecified) was -0.2%.
With `COc1ccc(NC(=O)CN2CCN(S(=O)(=O)c3ccc(F)cc3)CC2)cc1Cl`, the inhibition of disassembly is 0.32%.
The result for `O=C(NCCCN1CCN(Cc2ccccc2)CC1)C1CCN(S(=O)(=O)N2CCCC2)CC1` reads -1.86%; that for `CCCCN(CC)C(=O)CN(C)S(=O)(=O)c1cccc2nsnc12`, -0.83%; that for `COc1ccc2oc(=O)c(C(=O)N3CCN(c4ccccc4F)CC3)cc2c1`, -0.83%.
The value for `CCOc1ccc(CC(=O)Nc2ccc(S(=O)(=O)Nc3cc(C)on3)cc2)cc1OCC` was 1.32%.
The result for `CCCN(CCC)CCNC(=O)c1cc2c(C)nc3ccccc3c2o1` reads 5.25%.
Turning to `Cc1ccc(S(=O)(=O)N(C)CC(=O)NC2CCCC2)cc1`, the inhibition of disassembly was 1.94%.
The result for `COc1ccc(N2C(=O)CCC(C(=O)N(C)C3CCCCC3)C2c2ccc(OC)c(OC)c2)cc1` (stereo unspecified) reads -1.19%; that for `COc1ccc(C(=O)N(CCN2CCOCC2)CC(=O)NC2CCCC2)cc1OC`, 1%; that for `Cc1ccsc1C(C(=O)NC1CCCCC1)N(C(=O)Cc1cccs1)C1CC1` (stereo unspecified), 1.54%.
As to `CCSc1nc2c(c(=O)[nH]1)C(c1cccnc1)C(C(=O)OC(C)C)=C(C)N2` (stereo unspecified), the inhibition of disassembly was 0.035%.
The value for `CN(C)CCCNC(=O)c1ccc2[nH]c3ccccc3c2c1` was -0.71%; that for `COc1ccc(CC(=O)Nc2c3c(nn2-c2cccc(Cl)c2)CS(=O)C3)cc1` (stereo unspecified) was -0.575%.
The value for `CC12CN3CC(C)(CN(C1)C3c1ccc(Cl)cc1Cl)C2=O` (stereo unspecified) was 1.12%; that for `Cc1nnc(SCCCn2c(N3CCCCC3)nc3c2c(=O)[nH]c(=O)n3C)s1` was -3.02%; that for `Cc1ccc(N(C(=O)CC2NC(=O)NC2=O)C2(C(=O)NC3CCCC3)CCCCC2)cc1` (stereo unspecified) was -0.11%.
The value for `COc1ccccc1C(=O)NCCn1cc(SCC(=O)NCc2ccco2)c2ccccc21` was 0.52%; that for `Cc1ccc(C(CC(=O)O)Nc2nc(N3CCCCC3)nc(N3CCCCC3)n2)cc1` (stereo unspecified) was 0.5%.
Take `Nc1ccc(-n2nncc2-c2ccco2)cc1`: the inhibition of disassembly is -0.06%.
The value for `COc1ccccc1N1CCN(c2nc3ccccc3n3nnnc23)CC1` was 22.2%; that for `O=C(NCc1cccs1)c1ccc2c(c1)ncn2C1CCCC1` was 0.01%.
In the case of `CN1CCN(CCCNC(=O)c2cc3c(=O)oc4ccccc4c3s2)CC1`, the inhibition of disassembly was -0.65%.
The result for `CCC1Oc2ccc(Cl)cc2N(CC(=O)O)C1=O` (stereo unspecified) reads -0.77%; that for `COc1ccc(OC)c(NC(=O)CC(Cc2ccccc2OC)C(=O)O)c1` (stereo unspecified), -1.04%.
The value for `CNC(=O)Nc1cc(C(C)(C)C)no1` was -0.8%; that for `COC(=O)c1ccccc1NC(=O)c1cncc(Br)c1` was 1.29%.
The result for `CC1CCC(NC(=O)c2ccc(N3CCCC3=O)cc2)CC1` (stereo unspecified) reads 5.08%.
Regarding `CC(=O)NC1CC2CCCC(C1)N2CC(=O)Nc1ccccc1` (stereo unspecified), the inhibition of disassembly was -0.95%.
Consider `Cc1oc(-c2cccc(Cl)c2)[n+]([O-])c1C`, for which the inhibition of disassembly is -1.38%.
The value for `Cc1ccc(-c2nc(CS(=O)CC(=O)N3CCN(c4ncccn4)CC3)c(C)o2)cc1` (stereo unspecified) was 4.64%.
The value for `Cc1ccc(C(c2sc3nc(C)nn3c2O)N2CCN(c3ccccc3)CC2)cc1` (stereo unspecified) was -0.53%; that for `CCS(=O)(=O)N1CCC(C(=O)N2CCN(c3ccccc3)CC2)CC1` was 0.05%.
The result for `Cc1ncn(C23CC4CC(CC(O)(C4)C2)C3)n1` reads -1.21%; that for `COc1ccc(N2C(=O)C3CCCN3C2c2cc(OC)c(OC)cc2OC)cc1` (stereo unspecified), 1.25%.
As for `NS(=O)(=O)c1cc2c(cc1Cl)NC(C(Cl)Cl)NS2(=O)=O` (stereo unspecified), the inhibition of disassembly is -0.98%.
The result for `Cc1c2cn[nH]c(=O)c2c(C)n1Cc1ccc(F)cc1` reads 2.63%; that for `Cn1c(=O)[nH]c(=O)c2c1nc(N(CCO)Cc1ccccc1)n2Cc1ccccc1Cl`, 0.72%; that for `O=C(Nc1nsc(-c2ccccc2)n1)c1ccncc1`, -0.11%.
The value for `Fc1ccc2nc(N3CCCCC3)sc2c1` was 0.07%; that for `CCOC(=O)CN1CC23C=CC(O2)C(C(=O)Nc2ccc(F)cc2)C3C1=O` (stereo unspecified) was 0.62%; that for `CCOC(=O)N1CCN(S(=O)(=O)c2cc(Br)cc3c2N(C(=O)C2CC2)CC3)CC1` was 3.18%.
For `CN(CC(=O)NC1CCCCC1)S(=O)(=O)c1cccc2cccnc12`, the inhibition of disassembly is -0.29%.
The value for `Cn1c(COc2ccc(Cl)cc2)nc2ccccc2c1=O` was -1.78%; that for `COc1ccc(CN2CN(C(C)C)CSC2=S)cc1` was -0.35%.
Regarding `CCc1nnc(NC(=O)CCC(=O)O)s1`, the inhibition of disassembly is -0.71%.
The value for `COc1ccc(Cn2nnc3c(=O)[nH]c(C4CCN(C(=O)c5ccccc5Cl)CC4)nc32)cc1` was -0.42%; that for `COc1ccc(OC)c(N=Cc2c(O)[nH]c3ccccc23)c1` was 25.8%; that for `CC1CCCN(C(=O)c2ccc3c(c2)C(=O)N(CCC2=CCCCC2)C3=O)C1` (stereo unspecified) was -0.2%.
The value for `Cc1noc(/C=C/N(C)C)c1S(=O)(=O)N1CCCC(C(=O)NCc2ccco2)C1` (stereo unspecified) was -7.75%.
The value for `Fc1ccc2nc(Nc3nc4c(s3)CCCC4)sc2c1` was 96.9% (active); that for `Cc1ccc(NC(=O)C2CC(c3ccc(F)cc3)=NO2)cc1` (stereo unspecified) was 0.38%; that for `COc1ccccc1-c1nc(C(F)(F)F)c(OC)o1` was -0.84%.
Take `CCOC(=O)N1CCN(C(=O)c2n[nH]c(=O)c3ccccc23)CC1`: the inhibition of disassembly is -0.81%.
The value for `COc1ccc(S(=O)(=O)NC2(C(F)(F)F)N=C3SCCN3C2=O)cc1` (stereo unspecified) was 0.29%.
The result for `O=C(CN1C(=O)C2C3C=CC(C3)C2C1=O)NCCc1ccccc1Cl` (stereo unspecified) reads -3.34%; that for `COc1cccc(N2C(=O)C3CCCN3C2c2ccc(F)cc2)c1` (stereo unspecified), 137% (active); that for `CCOC(=O)C1CCN(C(=O)c2oc3ccc(S(=O)(=O)N4CCCCCC4)cc3c2C)CC1`, 0.89%.
The result for `O=C(c1cc(-c2ccccc2O)on1)N1CCCC1` reads 3.8%.
Regarding `CCOc1ccc(OCC)c(NC(=O)C(NS(=O)(=O)c2ccc3c(c2)oc(=O)n3C)C(C)C)c1` (stereo unspecified), the inhibition of disassembly is -0.66%.
As to `CNC(=O)c1ccc2nc(NC(C)=O)sc2c1`, the inhibition of disassembly is 3.41%.
For the molecule `Cc1nonc1NC(=O)c1ccccc1Br`, the inhibition of disassembly was -2.02%.
The value for `Cc1noc(C)c1S(=O)(=O)N(CC(=O)NCc1ccc(Cl)cc1)c1ccc2c(c1)OCO2` was -0.25%; that for `Cc1ccccc1C(=O)NCCN=C1NS(=O)(=O)c2ccccc21` was -0.63%.
The value for `CCOC(=O)c1sc(=S)n2c1[nH]c(=O)c1ccc(C(=O)OC)cc12` was 0.98%; that for `Cc1cc(=O)n2nc(N3CCCC(C(=O)NCCC4=CCCCC4)C3)sc2n1` (stereo unspecified) was -1.75%; that for `COc1ccc(-c2c(C)nn3c(N4CCC(C(=O)N5CCCCC5)CC4)cc(C)nc23)cc1OC` was -1.42%.
The value for `O=C(CN1CCN(c2ccccc2F)CC1)c1ccc2c(c1)OCO2` was -0.87%; that for `CCOC(=O)N1CCC(NC(=O)CN2C(=O)COc3ccc(C(C)(C)C)cc32)CC1` was -0.61%.
As to `CC(=O)C1C(c2cccc(Oc3ccccc3)c2)NC(=O)NC1(O)C(F)(F)F` (stereo unspecified), the inhibition of disassembly is 3.33%.
The value for `CCOC(=O)c1c(C)oc2ccc(OCC(=O)N(CC)CC)cc12` was 0.35%; that for `O=C(Nc1nc2ccc(S(=O)(=O)N3CCCC3)cc2s1)C1CCCO1` (stereo unspecified) was -0.99%; that for `Cc1ccc(C(c2sc3nc(C)nn3c2O)N2CCN(c3ccc(F)cc3)CC2)cc1` (stereo unspecified) was -0.24%.
In the case of `O=C(Cn1nnc(-c2ccc(CN3CCOCC3)cc2)n1)NC1CCCCC1`, the inhibition of disassembly was 0.56%.
The value for `Cc1nc2ncnn2c(C)c1CCC(=O)N1CCN(C(=O)c2ccco2)CC1` was -0.22%.
Consider `CCCNC(=O)Nc1ccccc1C(=O)Nc1ccc(OC)cc1`, for which the inhibition of disassembly was 0.82%.
The value for `CC(C)C1N=C2c3ccccc3N=C(SCC(=O)c3ccc(O)c(O)c3)N2C1=O` (stereo unspecified) was -7.17%.
The value for `Cc1cc(Nc2cccc(C)c2C)n2ncnc2n1` was 1.4%; that for `Cc1c(C(=O)N2CC(C)OC(C)C2)sc2nc(-c3ccccc3)cn12` (stereo unspecified) was 0.65%; that for `Nc1nonc1-c1nc2ccccc2n1CCC(=O)O` was 1.19%.
The value for `CC(c1nnc(SCC(=O)Nc2sccc2C#N)n1-c1ccc(Cl)cc1)N(C)C` (stereo unspecified) was 0.73%; that for `O=C1c2cccnc2C(=O)N1Cc1cccs1` was -1.73%; that for `COc1ccc(C2C(C(=O)Nc3ccccc3OC)=C(C)Nc3nnnn32)c(OC)c1` (stereo unspecified) was -0.27%.
Take `COc1cc(C2C(C(=O)Nc3ccccc3OC)=C(C)Nc3ncnn32)ccc1O` (stereo unspecified): the inhibition of disassembly is -1.23%.
The value for `O=C(COc1ccccc1F)NC1CC1` was -1.13%.
The result for `Nc1nonc1C(=O)NCCc1ccccc1` reads -0.31%.
The result for `Cn1cccc1Cc1nnc(SCC(=O)NCc2ccc3c(c2)OCO3)n1CCc1ccccc1` reads 1.04%.
